# Abeta rescue: restores growth of yeast expressing A-beta42 peptide. AID 1347071. yeast expressing A-beta42, growth rescue, OD600, 48 h; response scale: 0% DMSO, 100% iron-clioquinol control. Potency, µM (doses to about 46.1 µM), usual class: activators. actives 0.063% (n = 410,000); note: nearly all actives have a fitted effect of over 55% in size
#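 Yeast A-beta toxicity model in growth medium with pinned compounds, 48 h at 30 C; growth read as absorbance at 600 nm. Normalized to FeCl3/clioquinol equimolar mix (positive) and DMSO (negative).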
# FUS suppressor: FUS proteinopathy suppression in yeast; S. cerevisiae FUS-expressing, growth rescue, OD600, 24 h; Potency, µM (doses to about 76.6 µM), most hits filed as activators; actives 0.24% (n = 390,000); AID 1347120; note: nearly all actives have a fitted effect of over 55% in size
#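 Cultures pregrown in 2.5% raffinose medium are shifted to minimal medium containing 2% galactose to express toxic FUS. Compounds are tested at several concentrations. After 24hr at 30C, growth is quantified at 600 nm absorbance.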
# TDP-43 yeast inh: rescues yeast growth from TDP-43 toxicity. TDP-43 expressing yeast growth rescue, BacTiter-Glo, 24 h. Potency, µM (titrated, usually from 46.1 µM), usual class: activators. actives 1.8% (n = 410,000). AID 652104; note: nearly all actives have a fitted effect of over 50% in size
#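 In this qHTS, compounds that restore growth of yeast expressing TDP-43 appear as activators. Cells (OD600=0.02, galactose medium, raffinose-pregrown) are incubated with compound 24 hr at 30 deg C and growth is quantified by BacTiter-Glo.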
# aSyn rescue: alpha-synuclein toxicity inhibition in yeast; Yeast expressing alpha-synuclein, growth rescue, BacTiter-Glo, 24 h; Potency, µM (series often up to 46.1 µM), usual class: activators; actives 0.14% (n = 370,000); AID 652106; note: nearly all actives have a fitted effect of over 65% in size
#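 Rescue of yeast growth: cells expressing toxic alpha-synuclein, induced in galactose at OD600 0.02, incubated with compound 24 h at 30 C. ATP luminescence quantified growth; inhibitors of toxicity appear as activators.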
# Numbers stand for hits; n = inactive; u = inconclusive; x = no result shown; [ ] = dose if it differs, or a comment. The list is not random: actives were taken first. Their share in the collection is about 2.1%. Calls come from the whole dose curve; as a rule, active = well fitted curve in the direction sought with a large enough effect; inconclusive = small, poorly fitted or top-dose-only effect, or another doubt; inactive = no such curve, though single readings can be large; an effect the other way counts as inactive or inconclusive.
SMILES,Abeta rescue,FUS suppressor,TDP-43 yeast inh,aSyn rescue
CC(C)(C)S(=O)N1Cc2cc(C(=O)NCC(F)(F)F)nc(-c3cccc(-c4cccc(F)c4)c3)c2[C@@H]1CCO (stereo not given in full),n,22.4µM,n,n
Nc1cc([N+](=O)[O-])cc2oc(-c3ccccc3)cc12,n,n,35µM,n
Cc1ccc(C(=O)c2cnc3ccccc3c2-c2ccccc2)cc1,n,n,u,n
COc1cc2c(cc1OC)CN(C(=O)Nc1ccccc1Cl)CC2,n,n,11µM,n
N/C(=N\OC(=O)CCC1CCCCC1)c1ccc([N+](=O)[O-])cc1,n,x,20µM,n
C/C(=N\Nc1cc(C)nc(-c2ccccc2O)n1)c1ccccc1,n,n,10µM,n
Cc1onc(C(=O)NN)c1-c1csc(COc2ccc(Cl)cc2)n1,n,n,11µM,n
COc1ccc2oc(C)c(C(=O)c3ccc([N+](=O)[O-])cc3)c2c1,n,x,22.4µM,n
COc1ccc(C)cc1NC(=O)c1nn(-c2ccccc2)cc1OC,n,n,16µM,n
CCc1ccc(-c2c(C)sc(NC(C)=O)c2C(N)=O)cc1,n,n,15.8µM,n
Fc1ccc(Cn2nnnc2C(c2ccc(Cl)cc2)N2CCSCC2)cc1 (stereo not given),n,n,35µM,n
O=C(O)c1ccc(CSc2nnc(-c3ccccc3)n2-c2ccccc2)cc1,n,n,n,n
CC(C)(C)OC(=O)N1CCC(c2c(C(=O)Nc3ccc4c(c3)OCCO4)cnn2-c2ccccc2)CC1,n,u,n,x
Cn1cccc1-c1cc(C(=O)N2CCc3c([nH]c4ccccc34)C2c2ccccn2)[nH]n1 (stereo not given),u,17.8µM,n,n
Nc1ccc2nc(SCC(=O)c3ccccc3)sc2c1,n,n,u,n
Cc1ccc(NC(=O)COC(=O)c2cc(Cl)ccc2[N+](=O)[O-])c(C)c1,n,x,n,n
O=C(c1ccccc1F)N1CCN(c2cccc(C(F)(F)F)c2)CC1,n,n,u,n
COc1cccc(N2CCN(CC(=O)NCc3ccc(Cl)cc3)CC2)c1,x,n,x,x
CC(=O)OC12CCCN(C1)/C(=C/c1cccc(N(C)C)c1)C2 (stereo not given),x,n,x,x
Cc1c(NC(=O)C2CCCN(S(=O)(=O)c3ccccc3[N+](=O)[O-])C2)c(=O)n(-c2ccccc2)n1C (stereo not given),x,n,x,x
Cc1ccc(Nc2c(-c3ccc(C)o3)nc3ccccn23)cc1,x,x,x,n
Cc1cc(-n2c(C)cc(C(=S)N3CCOCC3)c2C)ccc1Br,n,x,20µM,n
CC(C)CNC(=O)OCc1cn(Cc2cccc(F)c2F)nn1,x,n,x,x
O=C(CCCCCN1C(=O)C2C3C=CC(C3)C2C1=O)Nc1cc(F)cc(F)c1 (stereo not given),x,n,x,x
COCCN=c1scc(-c2ccco2)n1/N=C/c1ccc(O)c(O)c1O,n,n,u,n
SMILES,Abeta rescue,FUS suppressor,TDP-43 yeast inh,aSyn rescue
O=C(Nc1ccc(F)cc1F)N1CCCC(c2nc(-c3ccc(F)cc3)no2)C1 (stereo not given),n,u,13µM,n
O=C(NCCc1ccc(Cl)cc1)c1nnc(Cc2ccc(Cl)cc2)o1,n,n,n,n
CCCCN(CC)C(=O)c1cc2c(=O)n3cccc(C)c3nc2s1,n,n,35µM,n
CC(=O)NC(c1ccccc1)c1nc(-c2ccc(C)c(C)c2)cs1 (stereo not given),n,n,20µM,n
CCCC(=O)OC12CCCN(C1)/C(=C/c1cccc(OC)c1)C2 (stereo not given),x,n,x,x
O=C(CCn1c(=O)oc2ccccc21)Nc1nc2ccccc2s1,n,n,28µM,n
Cc1ccc(Cl)cc1-n1c(CCC(=O)O)ccc1-c1cccs1,n,n,12.6µM,x
COc1ccc(CNC(=O)CCc2c(C)nn(-c3ccc(N4CCCC4)nn3)c2C)c(OC)c1,n,n,n,x
O=C(CCCCl)NC(=S)Nc1cc(C(F)(F)F)ccc1N1CCOCC1,u,n,12.6µM,n
CCCCOC(=O)c1ccc(OC(=O)c2cccnc2)cc1,n,n,13µM,n
O=C(COc1ccc(Br)cc1)NCC1COc2ccccc2O1 (stereo not given),n,n,25µM,u
